Source: PubChem BioAssay
An excerpt weighted towards active compounds, which were near 3.4% of everything screened.
MITF inh: inhibitors of human MITF. AlphaScreen MITF homodimerization, bead proximity signal. inhibition, % at 2.6 µM. 650,000 tested, 0.91% active. AID 1259374; in the data active means inhibition above about 50%;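 further: 0% = vehicle wells with protein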
GPR151 ag: activators of human GPR151 | Q8TDV0 | PathHunter beta-arrestin GPR151 cells, luminescence | activation, % at 11.2 µM | 650,000 tested, 1% active; in the data active means activation above about 4.9%;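 further: 0% = median of compound wells and 100% = cells with positive control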
TEAD-YAP inh: TEAD-YAP interaction inhibition | HEK-TIYL cells, TEAD-Gal4/YAP UAS-luciferase luminescence | inhibition, % at 9.12 µM | 640,000 tested, 1.4% active; in the data active means inhibition above about 32%;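 further: 0% = median of test compound wells and 100% = reference inhibitor wells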
FBW7 act: activators of human E3 ligase FBW7; AlphaScreen FBW7–phospho-cyclin E peptide binding, activator screen; Q969H0; normalized activity (activation), % at 26.1 µM; 650,000 tested, 0.13% active; in the data active means normalized activity above about 1.9%;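 further: purified mutant Fbw7 with reduced substrate affinity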
GPR151 conf act: human GPR151 activation, confirmation screen. activation, % at 11.2 µM. shares compounds with GPR151 ag. GPR151 PathHunter beta-arrestin cells, luminescence, 90 min; % of EA-reagent control over plate median. 6,700 tested, under 10 active;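 active means mean percent activation across replicates above the confirmation screen cutoff of 4.91%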
GPR119 ag: counter-screen for GPR151 activators: effect on human GPR119. activation, % at 11.2 µM. AID 1508611. shares compounds with GPR151 ag. 6,700 tested, 0.3% active. GPR119 PathHunter beta-arrestin cells, luminescence, 90 min; 0 = compound-well median, 100 = enzyme-acceptor control;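 active means mean percent activation in the counterscreen above 29.09%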;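 further: counterscreen on off-target GPR119 to flag nonselective hits from the GPR151 activator screen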
Target sequence (Q8TDV5 whole entry, looked up): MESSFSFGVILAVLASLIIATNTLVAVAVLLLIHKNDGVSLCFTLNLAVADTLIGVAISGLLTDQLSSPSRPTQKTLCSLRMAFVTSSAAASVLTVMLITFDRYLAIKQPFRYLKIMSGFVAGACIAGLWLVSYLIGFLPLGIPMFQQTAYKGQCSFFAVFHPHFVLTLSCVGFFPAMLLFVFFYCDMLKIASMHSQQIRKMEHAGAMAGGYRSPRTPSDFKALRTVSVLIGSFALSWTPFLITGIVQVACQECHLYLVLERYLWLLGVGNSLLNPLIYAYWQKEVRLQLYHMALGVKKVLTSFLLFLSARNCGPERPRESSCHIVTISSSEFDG
Starred values were filed as active, the others as inactive.

How did COc1cc(NC(=O)c2cnc(-c3csc4ccccc34)s2)cc(OC)c1OC do in these assays?
MITF inh: 5; GPR151 ag: 5.1*; TEAD-YAP inh: 10; FBW7 act: 0; GPR151 conf act: 0; GPR119 ag: 2

How did NC(=O)C1CCN(C(=O)c2ccc3nc(N4CCCCC4)sc3c2)CC1 do in these assays?
MITF inh: 4; GPR151 ag: 12*; TEAD-YAP inh: -48; FBW7 act: 0; GPR151 conf act: 2; GPR119 ag: 8

What do the screens show for `Nc1ccc(C(=O)Nc2ccc3nc(-c4ccccc4)[nH]c3c2)cc1`?
MITF inh: -15; GPR151 ag: 3; TEAD-YAP inh: -37; FBW7 act: 0

How did CCOc1ccccc1N(CC(=O)NCc1ccccc1C)S(C)(=O)=O do in these assays?
MITF inh: -3; GPR151 ag: 1; TEAD-YAP inh: 0; FBW7 act: 0

How did CCOC(=O)N1CCN(Cc2ccc3c(c2)OCO3)CC1 do in these assays?
MITF inh: -17; GPR151 ag: 1; TEAD-YAP inh: -9; FBW7 act: 0

How did Cn1c2c(c(=O)n(C)c1=O)C(c1cccnc1)C1=C(CC(C)(C)CC1=O)N2 (centres undefined) do in these assays?
MITF inh: 3; GPR151 ag: 1; TEAD-YAP inh: -4; FBW7 act: 0

How did Cc1ccc(CNC(=O)CN(c2ccccc2F)S(C)(=O)=O)cc1 do in these assays?
MITF inh: 9; GPR151 ag: -1; TEAD-YAP inh: -7; FBW7 act: 0

What do the screens show for `Cc1ccc(S(=O)(=O)c2nc(SCC(N)=O)sc2Cl)cc1`?
MITF inh: 13; GPR151 ag: -1; TEAD-YAP inh: 7; FBW7 act: 0

What do the screens show for `O=C(Nc1cc(Cl)cc(Cl)c1)c1ccc(F)c(S(=O)(=O)NCc2ccc(F)cc2)c1`?
MITF inh: -4; GPR151 ag: 2; TEAD-YAP inh: 3; FBW7 act: 0

Results for COc1ccc(C(N)=O)cc1NC(=O)CC(O)(C(F)(F)F)C(F)(F)F ?
MITF inh: 48; GPR151 ag: 7.3*; TEAD-YAP inh: -10; FBW7 act: 0; GPR151 conf act: 0; GPR119 ag: -11

Results for Cc1cc2nnc(SCC(=O)Nc3sc4c(c3C#N)CCCCC4)n2c2ccccc12 ?
MITF inh: 12; GPR151 ag: 5.9*; TEAD-YAP inh: -2; FBW7 act: 0; GPR151 conf act: 1; GPR119 ag: 13

What do the screens show for `O=C(NC1CCCCC1)c1nn2c(C(F)(F)F)cc(-c3ccccc3)nc2c1Br`?
MITF inh: 0; GPR151 ag: 5.0*; TEAD-YAP inh: 1; FBW7 act: 0; GPR151 conf act: 0; GPR119 ag: 1

Results for COc1ccccc1COCC(O)CNCCc1ccc(C(F)(F)F)cc1 (centres undefined) ?
MITF inh: 12; GPR151 ag: 3; TEAD-YAP inh: 5; FBW7 act: 0

Results for CCN(CC)C(=O)c1sc2nc3n(c(=O)c2c1C)CCCCC3 ?
MITF inh: -5; GPR151 ag: 0; TEAD-YAP inh: -15; FBW7 act: 0

How did CC(NC1CCN(c2ccc(C(=O)NCc3cccnc3)cc2)CC1)c1cccs1 (centres undefined) do in these assays?
MITF inh: 10; GPR151 ag: 0; TEAD-YAP inh: -1; FBW7 act: 0

What do the screens show for `Cc1cc(Nc2ccc(F)c(Cl)c2)nc(-n2nc(C)cc2C)n1`?
MITF inh: 15; GPR151 ag: -1; TEAD-YAP inh: 6; FBW7 act: 1

How did O=C(NNC(=S)Nc1ccccc1Cl)C1CC1 do in these assays?
MITF inh: 5; GPR151 ag: 6.0*; TEAD-YAP inh: 6; FBW7 act: 0; GPR151 conf act: 1; GPR119 ag: 9

How did CCOC(=O)c1ccc(Nc2ncnc3c2cnn3Cc2ccccc2)cc1 do in these assays?
MITF inh: 25; GPR151 ag: 6.2*; TEAD-YAP inh: 2; FBW7 act: 0; GPR151 conf act: -1; GPR119 ag: -14

What do the screens show for `O=C(COc1ccccc1)Oc1ccc2nc(N3CCCC3)sc2c1`?
MITF inh: 7; GPR151 ag: 9.1*; TEAD-YAP inh: -41; FBW7 act: 0; GPR151 conf act: -4; GPR119 ag: -27

How did CCN(CC)c1nc(NCCN(C(C)C)C(C)C)nc(N2CCN(Cc3ccc4c(c3)OCO4)CC2)n1 do in these assays?
MITF inh: 8; GPR151 ag: -1; TEAD-YAP inh: -4; FBW7 act: 0

How did CCCN1C(=O)CC(c2ccco2)Sc2ccccc21 (centres undefined) do in these assays?
MITF inh: 4; GPR151 ag: 5.3*; TEAD-YAP inh: 1; FBW7 act: 0; GPR151 conf act: -1; GPR119 ag: -1

What do the screens show for `COc1ccc(N(CC(=O)N2CCCCC2)S(=O)(=O)c2ccc(C)cc2)cc1`?
MITF inh: -3; GPR151 ag: 2; TEAD-YAP inh: 3; FBW7 act: 0

Results for CC(C)(C)NC(=O)C(c1ccccn1)N(Cc1ccccc1)C(=O)c1csnn1 (centres undefined) ?
MITF inh: 7; GPR151 ag: 4.9*; TEAD-YAP inh: 7; FBW7 act: 1; GPR151 conf act: 0; GPR119 ag: -3

What do the screens show for `Cc1nn(Cc2ccccc2)c(Cl)c1/C=N/Nc1ccc(S(N)(=O)=O)cc1[N+](=O)[O-]`?
MITF inh: 9; GPR151 ag: 5.2*; TEAD-YAP inh: 10; FBW7 act: 0; GPR151 conf act: 1; GPR119 ag: 3

Results for CC(C)c1nc2cccnc2n1C1CCN(C(=O)c2n[nH]c3c2CCC3)CC1 ?
MITF inh: 17; GPR151 ag: 10*; TEAD-YAP inh: -13; FBW7 act: 0; GPR151 conf act: 1; GPR119 ag: 10

How did O=C(Cn1cc2c(n1)CCCCC2)N1CCc2ccccc21 do in these assays?
MITF inh: 3; GPR151 ag: 5.4*; TEAD-YAP inh: -4; FBW7 act: 0; GPR151 conf act: -1; GPR119 ag: -2

How did CC(OCc1ccccc1)C(NC(=O)OC(C)(C)C)C(=O)Nc1nccs1 (centres undefined) do in these assays?
MITF inh: -1; GPR151 ag: 13*; TEAD-YAP inh: 1; FBW7 act: 0; GPR151 conf act: 1; GPR119 ag: 7

How did CN1C(=O)/C(=C2\SC(=S)N(CC(=O)O)C2=O)c2ccccc21 do in these assays?
MITF inh: 9; GPR151 ag: 1; TEAD-YAP inh: -5; FBW7 act: 0

Results for CCc1ccc(-n2c(=S)sc3c(=O)n(-c4ccccc4C)c(SCC(=O)c4ccccc4)nc32)cc1 ?
MITF inh: -2; GPR151 ag: -1; TEAD-YAP inh: -10; FBW7 act: 0
